This passage reports Potency results from PubChem BioAssay (NCATS).

Each structure is given as a SMILES string. Inconclusive results are not listed. A call without a number means that no potency is given here. Activity calls are given as the source filed them. The call rests on the fitted dose curve; in most records, active means well fitted cell-killing curve with a large enough effect; inconclusive means small, poorly fitted or top-dose-only effect; inactive means no such curve, though single readings can be large or run the other way.
Potency means the concentration at half of the fitted maximal effect.

One assay can be described thus: qHTS of pediatric cancer cell lines to identify multiple opportunities for drug repurposing: Primary screen for NB1643 cells (AID 1347099). Further: nearly all actives have a fitted effect of over 50% in size. As to conditions: NB1643 neuroblastoma viability, CellTiter-Glo luminescence, 48 h; series mostly up to 46 µM. The method in brief:
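Plated cells (500-1,000 per well, growth media) were allowed to settle for 5 hours, treated with compound dilutions for 48 hours, then lysed with CellTiter-Glo for 15 min at room temperature before luminescence reading.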
With `Cc1c(N)nc([C@H](CC(N)=O)NC[C@@H](N)C(N)=O)nc1C(=O)N[C@H](C(=O)N[C@@H](C)[C@H](O)[C@@H](C)C(=O)N[C@@H](C(=O)NCCc1nc(-c2nc(C(=O)NCCC[S+](C)C)cs2)cs1)[C@@H](C)O)C(O[C@H]1O[C@H](CO)[C@H](O)[C@@H](O)[C@@H]1O[C@H]1O[C@H](CO)[C@@H](O)[C@H](OC(N)=O)[C@H]1O)c1cnc[nH]1` (some centres not stated), the Potency was 1.66 µM (active). On the same count and under the same terms, for `CC(C)[C@H]1C(=O)N[C@H](CO)Cc2c[nH]c3cccc(c23)N1C` the value was “inactive”.

On to `C#C[C@]1(O)C=C[C@@H]2[C@@H]3CCC4=CC(=O)CC[C@@H]4[C@H]3CC[C@@]21CC`, for which the Potency was 8.33 µM (active). With `CCCCOC(=O)c1ccccc1C(=O)OCc1ccccc1`, the Potency entry was “inactive”. Take `CCC(=O)O[C@@H]1C=C2CCC3C(CCC4(C)C3CC[C@@H]4OC(=O)CC)C2CC1` (some centres not stated): the Potency result was “inactive”.

`C[C@](O)(COc1ccc(C#N)cc1)C(=O)Nc1ccc(C#N)c(C(F)(F)F)c1`: the Potency was 23.5 µM (active).

Consider `CCCCCC[C@H]1C(=O)O[C@H](C)[C@H](NC(=O)c2cccc(NC=O)c2O)C(=O)O[C@@H](C)[C@@H]1OC(=O)CC(C)C`, for which the Potency is 23.5 µM (active). Regarding `CCOP(=O)(OCC)C(C)NC(=O)N(CCCl)N=O` (configuration not stated), the Potency entry is “inactive”. Regarding `Cc1cc(O)ccc1Cl`, the Potency result is “inactive”. On the same count and under the same terms, for `C#CC1(O)CCC2C3CCC4=CC(=O)CCC4(C)C3CCC21C` (configuration not stated) the value was 23.5 µM (active); for `CCCCCCCCc1ccc(O)cc1`, “inactive”; for `S=C(SSC(=S)N1CCCCC1)N1CCCCC1`, 0.0944 µM (active).

The next assay can be described thus: qHTS of pediatric cancer cell lines to identify multiple opportunities for drug repurposing: Primary screen for LAN-5 cells (AID 1347100). The following applies: LAN-5 neuroblastoma viability, CellTiter-Glo luminescence, 48 h; series mostly up to 46 µM. The method, boiled down:
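Cells (500-1,000/well) in growth media were settled 5 h at 37 degrees C, then given compounds for 48 h. Viability was read as CellTiter-Glo luminescence. Primary runs used MIPE at 11 points (0.78 nM-46 µM) and NPC at 8 points (0.59 nM-46 µM); follow-ups used 11 points.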
In general terms: Quantitative high-throughput screening tests each substance at several concentrations.
Turning to `CCO/N=C(\CC)C1=C(O)CC(c2c(C)cc(C)cc2C)CC1=O` (configuration not stated), the Potency entry was “inactive”. The same measure, in the same setting: for `CCCN1CCO[C@@H]2c3cc(O)ccc3OC[C@@H]21` the value was 14.8 µM (active); for `Cc1c(N)nc([C@H](CC(N)=O)NC[C@@H](N)C(N)=O)nc1C(=O)N[C@H](C(=O)N[C@@H](C)[C@H](O)[C@@H](C)C(=O)N[C@@H](C(=O)NCCc1nc(-c2nc(C(=O)NCCC[S+](C)C)cs2)cs1)[C@@H](C)O)C(O[C@H]1O[C@H](CO)[C@H](O)[C@@H](O)[C@@H]1O[C@H]1O[C@H](CO)[C@@H](O)[C@H](OC(N)=O)[C@H]1O)c1cnc[nH]1` (some centres not stated), 0.526 µM (active); for `C#C[C@]1(O)C=C[C@@H]2[C@@H]3CCC4=CC(=O)CC[C@@H]4[C@H]3CC[C@@]21CC`, “inactive”.

Consider `C[C@@H]1CC[C@H]2[C@@H](C)C(=O)O[C@@H]3O[C@@]4(C)CC[C@H]1[C@]32OO4`, for which the Potency entry is “inactive”. Take `CCCCOC(=O)c1ccccc1C(=O)OCc1ccccc1`: the Potency result was “inactive”. Same read-out and setting: for `Oc1ccc2c3c1O[C@H]1c4[nH]c5c(c4C[C@@]4(O)[C@@H](C2)N(CC2CC2)CC[C@]314)C[C@@]1(O)[C@H]2Cc3ccc(O)c4c3[C@@]1(CCN2CC1CC1)[C@H]5O4` the value was “inactive”. The same measure, in the same setting: for `CO/C=C(/C(=O)OC)c1ccccc1Oc1cc(Oc2ccccc2C#N)ncn1` the value was 21.7 µM (active); for `CC[C@H]1C=CC=CC[C@@H](C)[C@H](O)[C@@](C)(O)C(=O)[C@@H](C)[C@H](O)[C@@H](C)C(=O)[C@@H](C)[C@H](O)[C@@H](C)C=CC(=O)O[C@@H]2[C@@H](C)[C@H](CC1)O[C@]1(CC[C@H](C)[C@H](C[C@@H](C)O)O1)[C@H]2C`, 18.7 µM (active). Same read-out and setting: for `CCCCCCCCCC(CC)c1ccc(S(=O)(=O)O)cc1` (configuration not stated) the value was “inactive”. As to `CCC(=O)O[C@@H]1C=C2CCC3C(CCC4(C)C3CC[C@@H]4OC(=O)CC)C2CC1` (some centres not stated), the Potency entry was “inactive”. On the same count and under the same terms, for `Nc1ccc(N=Nc2ccccc2)cc1` the value was 38.6 µM (active); for `CCOP(=O)(OCC)C(C)NC(=O)N(CCCl)N=O` (configuration not stated), “inactive”. Consider `CC1(N2CCC(n3c([C@@H]4CCCNC4)nc4ccccc43)CC2)CCCCCCC1`, for which the Potency was 20.9 µM (active). On the same count and under the same terms, for `Cc1cc(O)ccc1Cl` the value was “inactive”. On the same count and under the same terms, for `C#CC1(O)CCC2C3CCC4=CC(=O)CCC4(C)C3CCC21C` (configuration not stated) the value was “inactive”.

Turning to `O=C1C(I)=CC(=C(c2cc(I)c(O)c(I)c2)c2ccccc2C(=O)O)C=C1I`, the Potency result was “inactive”. On the same count and under the same terms, for `CC(=O)Nc1ccc(OC[C@](C)(O)C(=O)Nc2ccc([N+](=O)[O-])c(C(F)(F)F)c2)cc1` the value was “inactive”; for `C=C[C@@H]1CN2CCC1C[C@H]2[C@H](O)c1ccnc2ccccc12` (some centres not stated), “inactive”. Take `CCN(CC)C(=O)c1ccc(C2=CC3(CCNCC3)Oc3cccc(O)c32)cc1`: the Potency entry is “inactive”. The same measure, in the same setting: for `CC(N[C@H]1C[C@H]1c1ccccc1)c1ccc2c(c1)OCCO2` (some centres not stated) the value was “inactive”. Still for that read-out and setting: for `CC=C(C)C(=O)N[C@@H](c1ccccc1)[C@@H](O)C(=O)O[C@H]1C[C@@]2(O)[C@@H](OC(=O)c3ccccc3)[C@@H]3[C@]4(OC(C)=O)CO[C@@H]4C[C@H](O)[C@@]3(C)C(=O)[C@H](OC(C)=O)C(=C1C)C2(C)C` the value was 0.001 µM (active); for `COc1ccc(CC2NCCc3cc(OC)c(OC)cc32)cc1OC` (configuration not stated), “inactive”. The same measure, in the same setting: for `O=S(=O)(c1ccc(Cl)cc1)c1ccc(Cl)cc1` the value was “inactive”; for `S=C(SSC(=S)N1CCCCC1)N1CCCCC1`, 0.168 µM (active).
